Screening results: PubChem, National Center for Advancing Translational Sciences (NCATS)
Most compounds without a hit are left out; they make up all but 21% or so of the library.
TDP1 cell CPT = qHTS for Inhibitors of human tyrosyl-DNA phosphodiesterase 1 (TDP1): qHTS in cells in presence of CPT; AID 686979, 2013; Potency, µM (titrated, usually from 46.2 µM), inactives show top-dose activity change, negative = growth inhibition, usual class: inhibitors; chicken DT40 Tdp1-/-;hTDP1 cells + 20 nM CPT, ATP luminescence, 48 h; 12% of 420,000 active; note: potency is the fitted concentration of half-maximal effect; % is set by controls: 0 for no effect and ±100 for the full control effect; nearly all actives have a fitted effect of over 55% in size
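Chicken DT40 Tdp1-/- cells complemented with human TDP1, 400 cells/well, exposed to compounds plus 20 nM camptothecin for at least 48 h at 37 C; viability read as ATP content by CellTiter-Glo luminescence.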
DRD3 antagonist = qHTS of D3 Dopamine Receptor Antagonist: qHTS | 2.5% of 360,000 active | D(3) dopamine receptor (Homo sapiens), P35462 | D3R cells, DiscoveRx beta-arrestin luminescence, antagonist mode; hits give low values | AID 652054, 2013 | max response, negative = inhibition, %; in the data active = max response below about -50%; inconclusive = no clear call, values can overlap the other calls; note: % is set by controls: 0 for no effect and ±100 for the full control effect
Target sequence (P35462 whole entry, looked up): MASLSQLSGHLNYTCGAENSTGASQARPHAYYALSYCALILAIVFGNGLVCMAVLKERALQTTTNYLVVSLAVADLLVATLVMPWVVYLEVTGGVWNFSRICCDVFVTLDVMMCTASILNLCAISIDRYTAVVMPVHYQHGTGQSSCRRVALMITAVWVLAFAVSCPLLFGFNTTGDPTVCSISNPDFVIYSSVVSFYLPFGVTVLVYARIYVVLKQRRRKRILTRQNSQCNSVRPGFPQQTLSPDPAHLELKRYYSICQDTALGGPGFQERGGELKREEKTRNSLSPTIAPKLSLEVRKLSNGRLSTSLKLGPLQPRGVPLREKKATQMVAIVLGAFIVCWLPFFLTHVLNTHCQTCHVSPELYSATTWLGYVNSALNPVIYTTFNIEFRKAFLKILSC
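Cells plated overnight at 1500 cells/well, then exposed to library compounds with dopamine controls for 90 minutes at 37 degrees C. DiscoveRx reagent added for 30–60 minutes at room temperature; luminescence read, quantitative HTS format.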
IL1B secr inh = qHTS for Inhibitors of Inflammasome Signaling: IL-1-beta AlphaLISA Primary Screen. THP-1 LPS/ATP IL-1B secretion, AlphaLISA, 16 h; hits give low values. activity change, % at 57.5 µM. 4.7% of 360,000 active. AID 743279, 2014; in the data active = activity change below about -50%; inconclusive = mostly about -30% to -49%; note: % is set by controls: 0 for no effect and ±100 for the full control effect
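THP-1 cells pretreated 1 hr with compounds (up to 57.5 uM final), then stimulated with LPS (250 ng/mL final) plus ATP (1.25 mM final); secreted IL-1B measured by AlphaLISA after 16 hr, decreased signal indicating inhibition.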
D3 ag = qHTS of D3 Dopamine Receptor Agonist: qHTS; 0.58% of 410,000 active; D3R DiscoveRx beta-arrestin cells, luminescence, 90 min; AID 652048, 2013; D(3) dopamine receptor (Homo sapiens), P35462; max activation, %; in the data active = max activation above about 30%; note: 0% is about no effect
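Agonist-mode cell screen: cells plated at 1500/well and incubated overnight at 37 °C, then exposed to library compounds for 90 min at 37 °C. Detection reagent was added for 30–60 min at room temperature, and luminescence was read.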
TDP1 cell noCPT = qHTS for Inhibitors of human tyrosyl-DNA phosphodiesterase 1 (TDP1): qHTS in cells in absence of CPT | DT40 Tdp1-/- hTDP1 cells, no CPT, ATP luminescence, 48 h | Potency, µM (series often up to 46.2 µM), without a hit: at the top dose activity change, negative = growth inhibition, usual class: inhibitors | 15% of 420,000 active | AID 686978, 2013; note: potency is the fitted concentration of half-maximal effect; % is set by controls: 0 for no effect and ±100 for the full control effect; nearly all actives have a fitted effect of over 55% in size
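Growth kinetics read by CellTiter-Glo luminescence after ≥48 hr at 37 °C. Cells: DT40 Tdp1-/- stably carrying human TDP1, 400 per well, compound exposure in the absence of CPT (DMSO vehicle).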
ClpP mod = qHTS Assay for Activators of ClpP. ATP-dependent Clp protease proteolytic subunit (Bacillus subtilis (strain 168)), P80244. purified B. subtilis ClpP, FRET peptide cleavage, 20 min. Potency, µM (doses to about 57.5 µM), inactives show at the top dose activity change, negative = active. 1.9% of 340,000 active. AID 651965, 2013; active = well fitted falling curve with a large enough effect; inconclusive = small, poorly fitted or top-dose-only effect; inactive = no such curve, though single readings can be large or run the other way; note: potency is the fitted concentration of half-maximal effect; the source files actives as falling curves though it sought activators and does not explain the sign; nearly all actives have a fitted effect of over 65% in size
Target sequence (P80244 whole entry, looked up): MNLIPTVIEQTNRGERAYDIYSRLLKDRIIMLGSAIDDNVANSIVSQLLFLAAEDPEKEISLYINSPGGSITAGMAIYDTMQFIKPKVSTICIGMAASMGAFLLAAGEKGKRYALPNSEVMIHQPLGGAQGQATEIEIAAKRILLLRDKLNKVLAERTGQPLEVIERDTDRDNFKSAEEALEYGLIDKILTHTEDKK
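ClpP 10 microg/mL final, pH 8 Tris/KCl buffer with BSA, glycerol, Tween-20; compound pinned in; FRET-FV substrate; RT 20 min; Ex320/Em430; ΔFRET vs ADEP 5.8 microM, DMSO, no enzyme.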
Active calls of the source: *; i = inactive; ? = inconclusive; · = no result given; [ ] = remark or other dose. Unless noted, calls come from the whole dose curve; as a rule, active = well fitted inhibition curve with a large enough effect; inconclusive = small, poorly fitted or top-dose-only effect; inactive = flat fitted curve, though single readings scatter.

SMILES | TDP1 cell CPT | DRD3 antagonist | IL1B secr inh | D3 ag | TDP1 cell noCPT | ClpP mod
Cc1ccc(S(=O)(=O)NCC(c2ccc(N(C)C)cc2)N2CCc3ccccc32)cc1C (stereo unspecified) | ? | · | · | -7 | 23µM* | ?
CCOC(=O)C(C)(C)N(Cc1cccc(C)c1)S(=O)(=O)c1cccc([N+](=O)[O-])c1 | ? | 1 | 1 | -2 | ? | 1%
COc1cc(OC)cc(C2=Cc3ccccc3C(CC(C)=O)N2c2ccc(-c3cncnc3)cc2)c1 (stereo unspecified) | 18µM* | -15 | 0 | -7 | 16µM* | ?
COc1cc(-c2nnc(SCC(=O)NC(C)C)o2)cc(OC)c1OC | -29% | · | · | -14 | -18% | 0%
COC(=O)C1CCN(C(=O)C2CC(=O)N(c3ccc(C)c(Cl)c3)C2)CC1 (stereo unspecified) | 0% | 3 | -1 | 5 | -10% | ·
COc1ccc(C(=O)N2CCOC2CNC(=O)C(=O)NCc2ccc(Cl)cc2)cc1 (stereo unspecified) | 5% | 4 | 17 | 3 | ? | -6%
Nc1ncnc2c1ccn2[C@H]1CN(Cc2ccc3c(c2)OCO3)C[C@@H](COC(=O)c2ccccc2)O1 | ? | 47 | 40 | -1 | ? | 1%
Cc1nn(Cc2ccc([N+](=O)[O-])cc2)c(=O)n1-c1cccc(Cl)c1 | 0% | -4 | 15 | 0 | -24% | ·
O=C(Nc1ccccc1)c1ccc(S(=O)(=O)NCC2CCCO2)cc1 (stereo unspecified) | -26% | 7 | 9 | -5 | -23% | 0%
COc1ccc(Cl)cc1-n1c(/C=C/c2cccc3ccccc23)nc2ccccc2c1=O | ? | · | · | 1 | ? | 0%
Cc1ccc(-c2nc(C#N)c(N3CCC(C(N)=O)CC3)o2)cc1 | -1% | -24 | -30 | -15 | -3% | ·
O=C(CCN1C(=O)/C(=C/c2ccccc2Cl)SC1=S)NC1CCS(=O)(=O)C1 (stereo unspecified) | -19% | -17 | 0 | 2 | -1% | -16%
Cc1c(C)n(Cc2ccccc2)c2ccc(C(=O)N3CCN(c4ccccc4)CC3)cc12 | ? | · | · | 6 | ? | -24%
CCN1CCc2c(OCC(=O)N3CCCc4ccccc43)cccc2C1=O | -22% | 0 | 35 | -3 | -29% | ·
CCOc1ccc(CCNC(=O)c2ccc(=O)[nH]c2)cc1OCC | -14% | 0 | 0 | -6 | 10% | 1%
O=c1c(-c2ccccc2)c[nH]n1-c1cccc([N+](=O)[O-])c1 | -20% | -30 | -13 | 6 | ? | ·
Cc1ccc(-c2nc3c(c(SCC(=O)Nc4cccc(C(=O)O)c4)n2)Cc2cccc(C)c2O3)cc1 | -1% | · | · | · | ? | -3%
CC(C)C(=O)NC(=S)Nc1ccc(S(=O)(=O)N2CCCC2)cc1 | ? | -1 | -1 | -4 | 16µM* | 0%
CC(=O)Nc1cccc(-c2ccnc3c2CC(C)(C(=O)NCc2ccncc2)O3)c1 (stereo unspecified) | 21µM* | -15 | 0 | -9 | 18µM* | -15%
COc1cc(NC(=O)N2CCSc3ccccc32)cc(OC)c1OC | ? | · | · | 0 | ? | -3%
Nc1ncnc2c1ccn2[C@H]1CN(Cc2ccc3c(c2)OCO3)C[C@@H](CO)O1 | ? | 74 | ? | 0 | 13µM* | 1%
c1ccc(NNC2=NCCCCC2)cc1 | -17% | -19 | -11 | 0 | -41% | -2%
CCCCNC(=O)c1nc(C2CCNCC2)oc1-c1cccc(C(F)(F)F)c1 | ? | 3 | ? | -13 | ? | 2%
O=C1NC[C@H](Cc2ccc(O)cc2)N(C[C@@H]2CCCN2C[C@H](Cc2ccccc2)N2C[C@H](Cc3ccc(O)cc3)N(CC3CCCCC3)C(=O)C2=O)C1=O | ? | -12 | -1 | -12 | ? | 0%
CCOc1ccc(C(=O)NC(=S)Nc2ccc(N3CCCCC3)cc2)cc1[N+](=O)[O-] | 12µM* | -1 | 9 | 3 | ? | 2%
SMILES | TDP1 cell CPT | DRD3 antagonist | IL1B secr inh | D3 ag | TDP1 cell noCPT | ClpP mod
Cc1ccc(C)c(N2CCN(C(=O)C34CC5CC(C3)CC(n3nnc(C)n3)(C5)C4)CC2)c1 | 6.5µM* | 12 | ? | 27 | 7.3µM* | 0%
c1ccc2c(Nc3nc(N4CCOCC4)c4ccccc4n3)cccc2c1 | 13µM* | 2 | -109* | -5 | 23µM* | ·
CCc1ccc(NC(=O)CN2C(=O)C(c3ccc(C)cc3)=NC23CCCCC3)cc1 | ? | · | · | 2 | ? | 0%
CCn1c(=NC(=O)c2cccc(N3C(=O)CCC3=O)c2)sc2c(C)ccc(OC)c21 | 18µM* | 11 | -27 | -1 | -76% | ·
O=C(NCc1ccncc1)c1ccc(NS(=O)(=O)c2ccc(F)cc2)cc1 | 0% | -11 | -21 | -3 | -19% | 3%
COc1ccccc1-c1cccc(-c2nc(C(=O)Nc3nccs3)cc3c2[C@H](CCO)N(C(C)=O)C3)c1 | 6.5µM* | -16 | ? | -9 | 5.8µM* | 1%
COc1cccc(-c2noc(COc3cccc(C)c3C)n2)c1 | -2% | · | · | 5 | -14% | -6%
Cc1ccc(S(=O)(=O)c2c(C(=O)c3ccccc3)cnc3cc4c(cc23)OCCO4)cc1 | ? | -1 | -61* | 2 | 21µM* | ?
CSC(=Nc1ccccc1)N=C(SCc1ccccc1)N(C)C | 1.2µM* | -84* | -104* | -13 | 1.3µM* | -3%
CCOC(=O)c1cnc2ccc(C)cc2c1Nc1ccc(N2CCOCC2)cc1 | ? | -59* | ? | 12 | ? | 4%
N/C(=N\OC(=O)Cc1ccc([N+](=O)[O-])cc1)c1ccc([N+](=O)[O-])cc1 | 0% | 0 | -1 | -2 | ? | ·
CC1(C)Cc2c(sc(NC(=O)COc3cccc4ccccc34)c2C#N)C(C)(C)N1 | 10µM* | -18 | -100* | 2 | 13µM* | ·
CC(=NNC(=O)c1ccccc1N)c1ccccc1O | 5.2µM* | 11 | 128 | 6 | 5.8µM* | 5%
Cc1cc(C)c2c(N)c3ccccc3nc2n1 | ? | 15 | -89* | 3 | 23µM* | 65%
COc1ccc(CNC(=O)C(NC(C)=O)C(=O)Nc2ccc(C(C)C)cc2)cc1 (stereo unspecified) | 15% | 7 | -10 | -9 | 14% | ·
CN(CCO)c1ccc(-c2n[nH]c(=O)c3ccccc23)cc1[N+](=O)[O-] | ? | -3 | -1 | -3 | ? | ·
O=S(=O)(c1ccc2ccccc2c1)N1CCc2ccccc21 | ? | -3 | 12 | 0 | ? | 1%
CC(=O)Nc1ccc2nc(SCc3ccccc3)sc2c1 | -27% | · | · | 7 | ? | -6%
